Source: PubChem BioAssay
ssDAF-12 act = S. stercoralis DAF-12 activation, primary screen; actives 1% (n = 370,000); activation, % at 6.8 µM; HEK293 ssDAF-12/GRIP1 lit1-tk-luc reporter, luminescence; % of 3 µM dafachronic acid response; AID 652126;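 active means activation above the mean over all tested compounds plus 3 SD, cut at about 0.9% in these data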;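 further: 0% = DMSO-only wells and 100% = 3 µM delta7-dafachronic acid wells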
hcDAF12 agonist = activators of H. contortus DAF-12 nuclear receptor. activation, % at 6.8 µM. AID 652067. HEK293 hcDAF-12 lit1-tk-luc reporter, luminescence; 0% DMSO, 100% Δ7-dafachronic acid. actives 1.4% (n = 370,000);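 active means activation above the mean of all tested compounds plus 3 SD, cut at about 5.5% in these data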;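 further: 100% = response to 3 µM Δ7-dafachronic acid high control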
DAX1 StAR inh = blocks DAX1 repression of SF-1 activated StAR promoter; HEK293T StAR-luciferase reporter, SF-1/DAX-1 repression relief; inhibition, % at 6.8 µM; actives 1.1% (n = 370,000); AID 652010;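 active means inhibition above the mean over all tested compounds plus 3 SD, cut at about 3.6% in these data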;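 further: 0% = DAX-1 cells with DMSO and 100% = cells lacking DAX-1 with DMSO; higher inhibition means more luminescence from relief of DAX-1 repression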
hgDAF12 agonist = activates the H. glycines DAF-12 receptor ligand-binding domain | HEK293 GAL4-hgDAF12 UAS-luciferase reporter, agonist luminescence; normalized to butyrate control | activation, % at 6.8 µM | actives 1.8% (n = 370,000);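 active means activation above a cutoff set at the mean of all screened compounds plus 3 SD, cut at about 10% in these data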;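 further: 0% = DMSO wells and 100% = sodium butyrate wells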
SMARCA2 activ = SMARCA2 function activation, primary screen | AID 652017 | actives 1% (n = 370,000) | MG213 cells, MMTV-luciferase reporter, dexamethasone, overnight | activation, % at 9.1 µM; in the data active means activation above about 7.8%;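 further: 0% = vehicle wells and 100% = reference activator wells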
The depositor's hits bear a star; . = not tested or not shown. Shown are actives, neighbours in structure and some others; about 4.2% of the full set was active somewhere.

SMILES | ssDAF-12 act | hcDAF12 agonist | DAX1 StAR inh | hgDAF12 agonist | SMARCA2 activ
O=C(C(=O)N1CCN(C(=O)C2CCCC2)CC1)c1cccc(C(F)(F)F)c1 | -0.6 | -0.1 | 0.0 | 1.4 | -0.2
COc1ccccc1/C=C/C(=O)NC(=S)N1CCN(C)CC1 | -1.5 | -0.5 | 3.9* | -0.3 | 0.4
COc1ccccc1/C=C/C(=O)c1ccccc1 | 0.0 | 1.5 | 0.3 | 12.8* | 5.7
Cc1ccccc1C(=O)NC1CCCCN(C(C)C)C1=O (stereo not drawn) | 0.2 | -3.0 | 0.2 | 1.7 | -0.6
COc1ccc(S[C@]2(C(=O)N(C)C)CC(=O)N(c3ccsc3)[C@@H]2c2ccc(OC)cc2)cc1 | -1.5 | -1.3 | -1.3 | 3.3 | -3.5
Nc1nc2c(ncn2[C@@H]2O[C@H](C(=O)NC3CCCCC3)[C@@H](O)[C@H]2O)c(=O)[nH]1 | -0.9 | -1.3 | 0.3 | -1.7 | 3.7
CC(C)(C)c1cc(NCCCn2ccnc2)n2ncc(-c3ccc(Cl)cc3)c2n1 | -0.8 | 1.5 | 0.4 | 10.4* | 3.5
CCOc1ccc(/C=N/OCC(=O)Nc2cc(C)on2)cc1 | 1.6* | -1.5 | 0.0 | -3.6 | 0.0
O=C(CC1CCCC1)N1CC[C@H]2[C@H](CCCN2Cc2cc(F)cc(F)c2)C1 | -1.2 | -0.8 | 0.4 | 0.2 | -0.8
Nc1c(C(=O)O)cnc2c(-c3ccc(Cl)cc3)cnn12 | 1.0* | 6.4* | 2.4 | 11.7* | 2.9
Cc1nc2c3ccccc3n(CC#N)c(=O)n2n1 | -0.5 | 6.1* | 0.9 | 7.9 | -0.7
CCOc1ccc2nc(SC(C)C(N)=O)[nH]c2c1 (stereo not drawn) | -0.8 | 0.3 | 0.5 | 2.4 | 7.9*
CC(=O)Nc1sc2c(c1CN1CCN(C)CC1)CCCC2 | -0.9 | 1.6 | 0.0 | 1.1 | -4.9
CC(COc1ccccc1C#N)CN1CCC(C(O)(c2ccccc2)c2ccccc2)CC1 (stereo not drawn) | -0.9 | -1.6 | 0.4 | 1.1 | -2.8
COC(=O)C1CCN(C(=O)C2CC(=O)N(c3ccc(OC)cc3)C2c2ccc(OC)cc2)CC1 (stereo not drawn) | -1.2 | -2.9 | 0.4 | 0.1 | -0.1
CCc1ccc(-c2nc(CS(=O)CC(=O)O)c(C)o2)cc1 (stereo not drawn) | -0.3 | 1.9 | 0.6 | 11.6* | 6.9
Cc1cc(NS(=O)(=O)c2ccc(NC(=O)CSc3nc4sc(C)c(C)c4c(=O)n3Cc3ccco3)cc2)nc(C)n1 | -0.2 | -2.2 | 1.2 | -2.3 | 3.4
COCCCN1C(=O)[C@H](CC(=O)NCC23CC4CC(CC(C4)C2)C3)[C@]2(C(=O)OC)CCCCC=C12 | -0.7 | -0.3 | -0.6 | -0.9 | -2.8
N/C(=N\OC(=O)Nc1ccccc1)c1ncc(C(F)(F)F)cc1Cl | -0.3 | 5.6* | 0.3 | 0.3 | 1.3
Cc1ccc2nc(SC(C)C(=O)N3CCCCC3)[nH]c2c1 (stereo not drawn) | 1.8* | 1.2 | 0.5 | 4.2 | 0.2
O=C(CCCN1C(=O)/C(=C/c2ccccc2)SC1=S)Nc1ccc(C(=O)O)c(O)c1 | -1.4 | 0.6 | 0.2 | -0.1 | 1.5
CCCCc1nc2cc(C(=O)N3CCCCC3C(=O)OC)ccc2o1 (stereo not drawn) | -0.2 | -0.9 | 4.2* | 12.2* | 2.5
COc1ccccc1NC(=O)C/C(C)=N/NC(=O)COc1c(Br)cc(Br)cc1OC | -1.7 | -0.5 | 4.2* | 0.9 | -5.3
CC(C)Cc1ccc(CN2C(C)C(=O)N(Cc3cn(Cc4ccco4)nn3)CCS2(=O)=O)cc1 (stereo not drawn) | -0.3 | -1.7 | 0.0 | -2.7 | 3.4
CCCOc1ccc(-c2nnc(-c3ccncc3)o2)cc1 | -0.8 | 1.4 | 1.3 | 10.8* | 5.0
SMILES | ssDAF-12 act | hcDAF12 agonist | DAX1 StAR inh | hgDAF12 agonist | SMARCA2 activ
CCOc1ccccc1NC(=O)c1cc2ccccc2o1 | 0.9* | 4.5 | 0.3 | 7.0 | -0.6
Cc1ccc(Cc2c(-c3cccc(Br)c3)nc3ccc(Cl)cn23)cc1 | 0.0 | 1.8 | 1.5 | 7.3 | 1.9
O=C(NCCc1ccccc1)c1cccnc1 | -0.7 | 0.8 | 1.3 | 11.5* | 1.5
CC(=O)N[C@@H]1C[C@@H]2O[C@@H](CO)CC[C@@H]2O[C@@H]1CCc1ccc(C#CC2(O)CCCC2)cc1 | -1.8 | -2.4 | -0.8 | -0.5 | 2.1
CC(=O)C1=C(O)C(=O)N(C)C1c1ccccc1[N+](=O)[O-] (stereo not drawn) | 2.0* | 5.1 | -0.4 | -2.1 | -4.7
Cn1c(-c2ccc(N)cc2)nc2ccccc21 | -0.6 | 1.4 | 1.0 | 8.1 | 2.6
CCOC(=O)CC[C@@H]1CC[C@]2(CCCN(C(=O)C(C)(C)C)C2)O1 | -0.9 | 1.3 | 0.0 | 4.3 | 0.9
O=c1c2ccccc2nnn1COc1cccc2ccccc12 | 1.1* | 0.0 | 1.4 | 9.8 | 5.3
O=C(CCn1nnc2ccccc21)N1CCN(c2ccc(F)cc2)CC1 | -0.5 | -1.2 | 0.6 | -0.7 | 1.3
O=C(NCc1ccccc1)[C@H]1CCCN1 | -1.4 | -0.6 | 0.8 | 0.2 | -4.6
O=c1c(-c2ccccc2)nc2ccccc2n1C(c1ccccc1)c1nc2ccccc2[nH]1 (stereo not drawn) | -0.9 | -1.6 | 0.5 | 7.2 | 7.1
Cc1ccccc1NC(=O)COC(=O)/C=C/c1cn(-c2ccccc2)nc1-c1cccnc1 | 1.1* | 0.3 | -0.4 | -0.4 | -0.9
CN(C)c1cccc(/C=C2\CC3(OC(=O)c4cccc(F)c4)CCCN2C3)c1 (stereo not drawn) | -0.5 | 0.2 | 0.6 | -1.0 | 0.5
C/C(=N\Nc1ccc(Cl)c(C(=O)O)c1)c1cccs1 | 0.5 | 1.1 | 2.6 | 5.0 | -1.5
Clc1cc(Cl)cc(CN2CCN(c3ncc(Cc4ccccc4)cn3)CC2)c1 | -1.3 | -1.4 | -0.4 | -2.3 | -4.2
Fc1ccc(OCc2cc(-c3ccccc3)no2)cc1 | -1.0 | 0.8 | 1.2 | 9.1 | 3.9
Cc1csc(C(C#N)C(=O)c2cc3ccccc3o2)n1 (stereo not drawn) | -0.8 | 3.5 | 3.9* | 4.3 | 3.2
O=C(NCc1ccccc1)C(c1ccc(-c2ccccc2)cc1)n1c(=O)c(-c2cc3ccccc3[nH]2)nc2ccccc21 (stereo not drawn) | 1.6* | 4.8 | 2.5 | 4.9 | 1.5
CCc1nnc(NS(=O)(=O)c2ccc(N/C=C\C(=O)c3cccc(OC)c3)cc2)s1 | -1.1 | 0.2 | 1.6 | 2.6 | 7.9*
CC(C)=CCC/C(C)=C/CN1C(=O)N(c2ccc(F)cc2)[C@H]2C[C@@H](c3ccccc3)[C@@H](C)[C@@H](C(=O)N3CCOCC3)C[C@H]21 | -2.2 | -1.5 | -4.5 | -7.0 | -7.8
O=c1[nH][nH]cc1C=Nc1ccc(Cl)cc1Cl | 1.6* | 0.3 | -0.4 | -1.0 | 1.9
COC(=O)[C@]12C[C@H](CC(=O)NCC3CCCCC3)C(=O)N(CCC3=CCCCC3)C1=C[C@H](C1CCCC1)O[C@@H]2C | -0.7 | -2.4 | -1.6 | 3.0 | -0.8
O=C(N/N=C/c1ccc2c(c1)OCO2)c1ccc2c(c1)OCO2 | -0.2 | 3.7 | 4.0* | 5.3 | 1.8
Nc1n[nH]c(N)c1N=Nc1ccc(Cl)cc1 | -1.5 | 1.9 | 0.4 | 13.2* | -2.0
